Records with an inconclusive call do not appear. Unmarked numbers belong to inactive results. Active and inactive are the calls of the source. The call rests on the fitted dose curve; in most records, active means well fitted cell-killing curve with a large enough effect; inconclusive means small, poorly fitted or top-dose-only effect, or effect the other way; inactive means flat fitted curve, though single readings scatter.
tested on: PA-1; experiment: Primary qHTS to identify gynecologic anti-cancer compounds using libraries of approved drugs and bioactive compounds (AID 1345084); details: Gynecologic cancer cell panel viability, ATPlite luminescence, 48 h; series mostly up to 57.5 µM; activity change, negative = cytotoxicity: at the top concentration; further: nearly all actives have a fitted effect of over 55% in size
Summary of the method: (§1)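 In this quantitative HTS, cell killing is estimated from loss of ATP-dependent luciferase light. Cells see five compound concentrations over a 48 h exposure.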
On the % scale 0 is the no-effect control and ±100 the full control effect; potency means the concentration at half of the fitted maximal effect.

Point of comparison: `CC1(C)CCC(C)(C)c2cc(C#Cc3ccc(C(=O)O)cc3)ccc21`, “activity change, negative = cytotoxicity” value 3.72%. Against it:
- CC(=O)NCc1cccc(OC[C@@H](O)CNCCc2ccc(NS(=O)(=O)c3ccccc3)cc2)c1 — higher, 7.73%
- CC(C)(C)[C@H](NC(=O)c1ccc(N)c(Cl)c1)C(=O)N1CCC[C@H]1C(=O)N[C@H](C#N)CC(=O)O — lower, -5.16%
- CCn1c(=O)n([C@H]2CCCN(c3nccc(-c4cc5ccccc5o4)n3)C2)c2ccccc21 — lower, 2.83%
- CCCn1cc2c(nc(NC(=O)Nc3ccc(OC)cc3)n3nc(-c4ccco4)nc23)n1 — higher, 9.76%
- c1cc(NCCc2c[nH]c3ccccc23)cc(Nc2ccncc2)c1 — lower, -2.04%
- O=C(NCCCCCCCCNC(=O)C(Cl)Cl)C(Cl)Cl — lower, -0.838%
- O=C(CNC(=O)c1cccc(C(F)(F)F)c1)N[C@@H]1CCN(Cc2ccc(Cl)cc2)C1 — higher, 6.6%
- Nc1nc2c(cnn2CCCc2ccc(O)cc2)c2nc(-c3ccco3)nn12 — lower, -10.2%
- O=c1ccc2ccc(OCCCCN3CCN(c4cccc5sccc45)CC3)cc2[nH]1 — lower, -26.8%
- NS(=O)(=O)Nc1ncnc(OCCOc2ncc(Br)cn2)c1-c1ccc(Br)cc1 — lower, -27.9%
- Cc1ccnn1-c1ccc(C(=O)N2CCN(S(=O)(=O)c3ccc(Cl)c(C(F)(F)F)c3)CC2)cc1 — lower, 2.93%
- CN(c1ccc(NC(=O)Nc2ccccc2)cc1)S(=O)(=O)c1cnn(-c2ccc(F)cc2)c1 — lower, -6.72%
- COC(=O)c1cc(Br)cnc1N1CCC(NC2CCCCC2)C(O)C1 (stereo not drawn) — lower, -1.57%
- CCc1cc2c(cc1CC)CC(NCC(O)c1ccc(O)c3[nH]c(=O)ccc13)C2 (stereo not drawn) — higher, 7.46%
- CC(C)S(=O)(=O)NC[C@@H]1CC(c2ccc(N3CCCC3)c(F)c2)=NO1 — lower, -28.7%
- C[C@@H](c1ccc2nccn2c1)n1nnc2ncc(-c3cnn(C)c3)nc21 — lower, -23%
- Fc1ccc(-c2nc(-c3c(F)cccc3F)[nH]c2-c2ccncc2)cc1 — higher, 5.21%
- Cc1cc(CS(=O)(=O)c2ccccc2)cc(OCc2ccc(CN3CCCC3CO)cc2)c1 (stereo not drawn) — lower, -18.9%
- CCOC(=O)CCNc1cc(N2CCc3ccccc3CC2)nc(-c2cccnc2)n1 — lower, 0.158%
- Cc1csc2c(N[C@@H](C)CN3CCN(S(=O)(=O)c4ccc(Cl)c(Cl)c4)CC3)ncnc12 — lower, -9.93%
- Cc1nc(Nc2cnn(C3CCNCC3)c2)nc2c1N(C)C(=O)c1cc3ccccc3cc1N2C — lower, -18%
- CN(C)C(CCOc1cccc2ccccc12)c1ccccc1 (stereo not drawn) — lower, -7.66%
- CC(C)c1ccc(NC(=O)c2cccs2)c(-c2nc3ccccc3[nH]c2=O)c1 — lower, -12.8%
- CCO[C@H]1CN(C2CCC(O)(c3ccc4c(c3)OCO4)CC2)C[C@@H]1NC(=O)CNC(=O)c1cccc(C(F)(F)F)c1 (stereo partly drawn) — higher, 20%
- Cc1c(OCc2cccc(-c3ccc(C(=O)O)cc3)c2)cc2c(c1C)C(=O)C(C1CCCC1)C2 (stereo not drawn) — higher, 6.21%
- Clc1ccc(Cn2c(Cc3ccccc3)nc3ccccc32)cc1 — lower, -13.3%
- COc1cc2ncnc(Nc3cccc(I)c3)c2cc1OC — lower, -17.2%
- CC(C)Nc1nc(Nc2ccccc2)nc(-c2ccccc2)n1 — lower, -12.5%
- COCC(c1ccc(C(F)(F)F)cc1)N1CCN(C2(C)CCN(C(=O)c3c(C)ncnc3C)CC2)CC1C (stereo not drawn) — lower, 0.704%
- CC(C)(C)Sc1c(CC(C)(C)C(=O)O)n(Cc2ccc(Cl)cc2)c2ccc(OCc3ccc4ccccc4n3)cc12 — higher, 15%
- CN(C)CCC(CSc1ccccc1)Nc1ccc(S(=O)(=O)NC(=O)c2ccc(N3CCN(Cc4ccccc4-c4ccc(Cl)cc4)CC3)cc2)cc1[N+](=O)[O-] (stereo not drawn) — lower, 2.76%

With `CC(C)(O)C1Cc2c(ccc(C(=O)CCc3ccccc3)c2O)O1` (stereo not drawn) the Potency was 12.6 µM (active).
In the case of `Cc1[nH]c2ccc(F)cc2c1-c1nc2c3cccnc3c3ncccc3c2[nH]1`, the Potency is reported as 7.94 µM (active).
`CN1CCN(Cc2ccc(NC(=O)Cc3ccc(Oc4cc(NC(=O)C5CC5)ncn4)cc3)cc2C(F)(F)F)CC1` was tested, and the Potency was 5.62 µM (active).

Point of comparison: `C/C=C/C=C/C=C/C(=O)O[C@@H]1C=C2COC(=O)[C@]2(O)[C@@]2(C)CCCC(C)(C)[C@H]12`, “activity change, negative = cytotoxicity” value -27.7% [at 25.3 µM]. Against it:
- C/C=C/C=C/C=C/C(=O)O[C@@H]1C=C(CO)C(O)(C(=O)OC)[C@@]2(C)CCCC(C)(C)C12 (stereo partly drawn) — higher, 3.26% [at 25.3 µM]

For `CCC(C)C(=O)O[C@H]1[C@H](O)[C@@]2(COC(C)=O)C(CC1(C)C)C1=CCC3[C@@]4(C)CC[C@H](O[C@@H]5O[C@H](C(=O)O)[C@@H](O)[C@H](O)[C@H]5O)[C@@](C)(CO)C4CC[C@@]3(C)[C@]1(C)C[C@@H]2O` (stereo partly drawn), the activity change, negative = cytotoxicity was 5.51% [at 11.6 µM].

For `CS/C=C/C(=O)O[C@@H]1CCC2=CC(=O)C(=C(C)C)C[C@]2(C)[C@H]1C`, the “activity change, negative = cytotoxicity” value was -10.1% [at 38.5 µM].

tested on: Tov-21-G; experiment: as above; details: Gynecologic cancer cell panel viability, ATPlite luminescence, 48 h; series mostly up to 57.5 µM; activity change, negative = cytotoxicity: at the top concentration
Summary of the method: as §1

Point of comparison: `CC(C)Nc1nc(Nc2ccccc2)nc(-c2ccccc2)n1`, “activity change, negative = cytotoxicity” value 0.183%. Against it:
- CC(=O)NCc1cccc(OC[C@@H](O)CNCCc2ccc(NS(=O)(=O)c3ccccc3)cc2)c1 — higher, 5.83%
- CC(C)(C)[C@H](NC(=O)c1ccc(N)c(Cl)c1)C(=O)N1CCC[C@H]1C(=O)N[C@H](C#N)CC(=O)O — lower, -4.25%
- CCn1c(=O)n([C@H]2CCCN(c3nccc(-c4cc5ccccc5o4)n3)C2)c2ccccc21 — higher, 13.2%
- CCCn1cc2c(nc(NC(=O)Nc3ccc(OC)cc3)n3nc(-c4ccco4)nc23)n1 — lower, -1.79%
- c1cc(NCCc2c[nH]c3ccccc23)cc(Nc2ccncc2)c1 — higher, 14.2%
- O=C(NCCCCCCCCNC(=O)C(Cl)Cl)C(Cl)Cl — higher, 16.6%
- O=C(CNC(=O)c1cccc(C(F)(F)F)c1)N[C@@H]1CCN(Cc2ccc(Cl)cc2)C1 — lower, -21.8%
- Nc1nc2c(cnn2CCCc2ccc(O)cc2)c2nc(-c3ccco3)nn12 — lower, -23.6%
- O=c1ccc2ccc(OCCCCN3CCN(c4cccc5sccc45)CC3)cc2[nH]1 — higher, 5.87%
- NS(=O)(=O)Nc1ncnc(OCCOc2ncc(Br)cn2)c1-c1ccc(Br)cc1 — lower, -0.377%
- Cc1ccnn1-c1ccc(C(=O)N2CCN(S(=O)(=O)c3ccc(Cl)c(C(F)(F)F)c3)CC2)cc1 — lower, -2.16%
- CN(c1ccc(NC(=O)Nc2ccccc2)cc1)S(=O)(=O)c1cnn(-c2ccc(F)cc2)c1 — lower, -18.1%
- COC(=O)c1cc(Br)cnc1N1CCC(NC2CCCCC2)C(O)C1 (stereo not drawn) — lower, -6.75%
- CCc1cc2c(cc1CC)CC(NCC(O)c1ccc(O)c3[nH]c(=O)ccc13)C2 (stereo not drawn) — lower, -1.76%
- CC(C)S(=O)(=O)NC[C@@H]1CC(c2ccc(N3CCCC3)c(F)c2)=NO1 — lower, -8.96%
- C[C@@H](c1ccc2nccn2c1)n1nnc2ncc(-c3cnn(C)c3)nc21 — lower, -16.3%
- Fc1ccc(-c2nc(-c3c(F)cccc3F)[nH]c2-c2ccncc2)cc1 — lower, -25.5%
- Cc1cc(CS(=O)(=O)c2ccccc2)cc(OCc2ccc(CN3CCCC3CO)cc2)c1 (stereo not drawn) — lower, -0.196%
- Cc1[nH]c2ccc(F)cc2c1-c1nc2c3cccnc3c3ncccc3c2[nH]1 — lower, -13.6%
- CCOC(=O)CCNc1cc(N2CCc3ccccc3CC2)nc(-c2cccnc2)n1 — higher, 0.301%
- Cc1csc2c(N[C@@H](C)CN3CCN(S(=O)(=O)c4ccc(Cl)c(Cl)c4)CC3)ncnc12 — lower, -15.8%
- Cc1nc(Nc2cnn(C3CCNCC3)c2)nc2c1N(C)C(=O)c1cc3ccccc3cc1N2C — lower, -14%
- CN(C)C(CCOc1cccc2ccccc12)c1ccccc1 (stereo not drawn) — lower, -17.4%
- CC(C)c1ccc(NC(=O)c2cccs2)c(-c2nc3ccccc3[nH]c2=O)c1 — lower, -9.63%
- CCO[C@H]1CN(C2CCC(O)(c3ccc4c(c3)OCO4)CC2)C[C@@H]1NC(=O)CNC(=O)c1cccc(C(F)(F)F)c1 (stereo partly drawn) — lower, -1.1%
- Cc1c(OCc2cccc(-c3ccc(C(=O)O)cc3)c2)cc2c(c1C)C(=O)C(C1CCCC1)C2 (stereo not drawn) — higher, 17.1%
- CC1(C)CCC(C)(C)c2cc(C#Cc3ccc(C(=O)O)cc3)ccc21 — higher, 21.8%
- Clc1ccc(Cn2c(Cc3ccccc3)nc3ccccc32)cc1 — higher, 7.35%
- COc1cc2ncnc(Nc3cccc(I)c3)c2cc1OC — lower, -13.5%
- COCC(c1ccc(C(F)(F)F)cc1)N1CCN(C2(C)CCN(C(=O)c3c(C)ncnc3C)CC2)CC1C (stereo not drawn) — higher, 7.99%
- CC(C)(C)Sc1c(CC(C)(C)C(=O)O)n(Cc2ccc(Cl)cc2)c2ccc(OCc3ccc4ccccc4n3)cc12 — higher, 22%
- CN(C)CCC(CSc1ccccc1)Nc1ccc(S(=O)(=O)NC(=O)c2ccc(N3CCN(Cc4ccccc4-c4ccc(Cl)cc4)CC3)cc2)cc1[N+](=O)[O-] (stereo not drawn) — lower, -5.11%

In the case of `CC(C)(O)C1Cc2c(ccc(C(=O)CCc3ccccc3)c2O)O1` (stereo not drawn), the Potency is reported as 12.6 µM (active).
In the case of `CN1CCN(Cc2ccc(NC(=O)Cc3ccc(Oc4cc(NC(=O)C5CC5)ncn4)cc3)cc2C(F)(F)F)CC1`, the Potency is reported as 6.31 µM (active).

Point of comparison: `C/C=C/C=C/C=C/C(=O)O[C@@H]1C=C(CO)C(O)(C(=O)OC)[C@@]2(C)CCCC(C)(C)C12` (stereo partly drawn), “activity change, negative = cytotoxicity” value 3.96% [at 25.3 µM]. Against it:
- C/C=C/C=C/C=C/C(=O)O[C@@H]1C=C2COC(=O)[C@]2(O)[C@@]2(C)CCCC(C)(C)[C@H]12 — lower, 0.443% [at 25.3 µM]

`CCC(C)C(=O)O[C@H]1[C@H](O)[C@@]2(COC(C)=O)C(CC1(C)C)C1=CCC3[C@@]4(C)CC[C@H](O[C@@H]5O[C@H](C(=O)O)[C@@H](O)[C@H](O)[C@H]5O)[C@@](C)(CO)C4CC[C@@]3(C)[C@]1(C)C[C@@H]2O` (stereo partly drawn) showed an activity change, negative = cytotoxicity of 17.2% [at 11.6 µM].

For `CS/C=C/C(=O)O[C@@H]1CCC2=CC(=O)C(=C(C)C)C[C@]2(C)[C@H]1C`, the “activity change, negative = cytotoxicity” value was 4.09% [at 38.5 µM].

— PubChem BioAssay (NCATS)
